Only some compounds are listed: those with a hit (about 1.2% of all), similar ones and a draw of the others.
Six1-Eya2 blk: qHTS Assay for Inhibitors of the Six1/Eya2 Interaction; Homeobox protein SIX1 (Homo sapiens) + Protein phosphatase EYA2 (Homo sapiens), …; AlphaScreen GST-Six1/His-Eya2 binding, biochemical; hits give low values; activity change, % (concentration not given with the values); 360,000 tested, 0.56% active
Target sequence (O00167 whole entry, looked up): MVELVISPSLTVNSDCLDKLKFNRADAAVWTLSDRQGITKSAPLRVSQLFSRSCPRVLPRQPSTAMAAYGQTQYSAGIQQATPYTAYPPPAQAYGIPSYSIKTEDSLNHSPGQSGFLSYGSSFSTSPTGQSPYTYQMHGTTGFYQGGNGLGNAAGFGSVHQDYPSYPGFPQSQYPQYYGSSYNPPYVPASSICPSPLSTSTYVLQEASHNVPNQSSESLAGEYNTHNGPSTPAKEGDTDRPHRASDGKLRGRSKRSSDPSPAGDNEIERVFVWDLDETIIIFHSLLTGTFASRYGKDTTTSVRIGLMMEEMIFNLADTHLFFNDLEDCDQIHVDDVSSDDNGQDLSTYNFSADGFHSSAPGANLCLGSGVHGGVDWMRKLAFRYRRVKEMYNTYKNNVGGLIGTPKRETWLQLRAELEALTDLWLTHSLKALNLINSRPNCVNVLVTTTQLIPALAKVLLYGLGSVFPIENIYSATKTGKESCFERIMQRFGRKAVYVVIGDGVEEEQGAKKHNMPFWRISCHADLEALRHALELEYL
Target sequence (Q15475 whole entry, looked up): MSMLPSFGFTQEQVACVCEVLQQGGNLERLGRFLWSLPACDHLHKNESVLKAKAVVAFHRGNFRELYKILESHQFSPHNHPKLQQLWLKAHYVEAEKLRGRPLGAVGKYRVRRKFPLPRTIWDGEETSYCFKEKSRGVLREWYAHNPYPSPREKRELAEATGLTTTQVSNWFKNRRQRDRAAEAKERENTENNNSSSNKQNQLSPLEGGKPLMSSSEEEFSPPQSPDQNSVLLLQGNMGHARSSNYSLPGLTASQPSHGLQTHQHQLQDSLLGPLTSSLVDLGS
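GST-Six1 + His-Eya2 (5X stock: 250/500 nM); Tris pH 8.0, 300 mM NaCl, 0.05% BSA, 0.02% Tween 20; GSH donor/Ni acceptor beads; 1 h 37 °C dark; AlphaScreen readout.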
CCT modulator: High-Throughput Screening for Modulators of Cytosolic Chaperonin Activity; purified chaperonin ATPase assay, HTRF ADP detection, 30 min; activity change, % (concentration not given with the values), hits read low; 360,000 tested, 0.3% active; in the data active = activity change below about -30%
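First, chaperonin was dispensed at 40 nM or 20 nM final depending on batch activity. Next, compounds were pinned at 76 uM and ATP added at 10 uM. After 30 min at 37 °C, ADP detection reagents ran 30 min at ambient temperature.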
pAkt inh: HTS Assay for Inhibitors of Akt Phophorylation: Primary Screen. 360,000 tested, 0.32% active. activity change, % for hits at 50 µM. Neuro2A IGF-stimulated pAkt S473 HTRF, 20 min; hits give low values; in the data active = activity change below about -80%; inconclusive = mostly about -51% to -80%
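Neuro2A cells in DMEM with 0.5% FBS, overnight at 37 deg C, given compound at single 50 µM final, then IGF (6 nM final) for 20 min at 37 deg C. Lysed; phospho-Akt Ser473 by HTRF after 24 h, 665/615 ratio.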
CtBP-E1A blk: qHTS Assay for Inhibitors of the CtBP/E1A Interaction | activity change, % (test concentration not listed) | 340,000 tested, 0.49% active | AID 651724, 2012 | AlphaScreen GST-E1A/His-CtBP binding, 1536-well; hits give low values
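Steps: dispense buffer (Tris pH 8.0, NaCl 300 mM, TCEP 1 mM, BSA, Tween 20); add 5X protein mix (GST-E1A, His-CtBP, 125 nM each); pin 23 nL compound; 2 h at 37 °C, dark; add 5X beads (50 ug/mL); 1 h; read.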
Active calls of the source: *; i = inactive; ? = inconclusive; nt = no result shown. Rule as the data show it, unless noted: active = activity change below about -65%; inconclusive = mostly about -30% to -63%; inactive = weaker than that. % is scaled to controls: 0 for no effect and ±100 for the full control effect.

SMILES	Six1-Eya2 blk	CCT modulator	pAkt inh	CtBP-E1A blk
O=C(COC(=O)c1ccc(Br)o1)NCCCc1ccccc1	0	-2	i	0
O=C(Cn1cnc2ccccc21)N/N=C/C(Br)=C/c1ccccc1	0	-1	i	-83*
O=C(O)CCCN=CC1=C(O)CNC1=O	6	2	i	0
Cc1cc(NCc2ccccc2)nc(N2CCOCC2)n1	-2	-4	-113%*	-1
COc1ccc2nc(/C=N/NC(=O)[C@H](CCSC)NC(=O)OC(C)(C)C)ccc2c1	-25	-1	i	-5
Cc1ccc(N(C)S(=O)(=O)c2ccc(C)cc2)cc1	16	0	i	31
Cc1ccccc1NC1=C/C(=N\S(=O)(=O)c2ccc(C(=O)O)cc2)c2ccccc2C1=O	-23	-2	i	?
Cc1cc2c(c(=O)o1)C(C(C)C)C(C#N)=C(N)O2 (stereo not given)	0	0	-100%*	9
COc1cccc(NC(=O)CSc2nc(C)cs2)c1	0	-1	i	1
COc1ccc(OC)c(NC(=O)C2CCCN(S(C)(=O)=O)C2)c1 (stereo not given)	3	-1	i	3
CC1(C(=O)NS(=O)(=O)c2cccc(C#N)c2)CCN1C(=O)CC1CCCCC1 (stereo not given)	10	0	i	-25
CCOc1ccc(NC(=O)C2CC(=O)N(c3ccccc3F)C2)cc1 (stereo not given)	4	1	i	-22
CCC1CCCCN1S(=O)(=O)c1ccc(-n2cnnn2)c(C)c1 (stereo not given)	4	-1	i	-3
CC(C)NC(=O)NS(=O)(=O)c1cnccc1NC1CC2CCC1C2 (stereo not given)	4	-1	-107%*	0
O=c1cc2c(=O)oc3cc(O)c(O)oc3c2c(O)c1O	-78*	0	i	-23
O=C(Cn1cc(C(=O)c2ccco2)c2ccccc21)NCc1ccco1	-2	0	-105%*	-7
O=C(COC(=O)C1CCN(C(=O)c2ccc(Cl)cc2)CC1)Nc1ccccc1F	1	1	i	0
COc1ccc(CCNC(=O)C(=O)NCC2CCCN2S(=O)(=O)c2ccccc2)cc1OC (stereo not given)	-7	-3	i	6
Cc1ccc(S(=O)(=O)c2c(N)n(-c3ccccc3)c3nc4ccccc4nc23)cc1	17	-35*	i	-3
CCn1c(CSc2nc3ccccc3s2)nnc1SCC(=O)NCC(=O)OC	1	-1	i	2
CC(C)OC(=O)c1ccc(NC(=S)NC(=O)c2cncc(Br)c2)cc1	14	-7	i	-15
CCN(CC)S(=O)(=O)c1ccc(N/N=C(\C)c2ccncc2)nc1	-7	-2	i	-7
O=C(N/N=C/c1cc([N+](=O)[O-])ccc1O)c1c[nH]c2ccccc12	-86*	-1	i	-78*
COc1ccc(Cl)cc1S(=O)(=O)NC(C)C(=O)NCc1ccncc1 (stereo not given)	2	-66*	i	16
CC(=NNC(=S)N(Cc1ccccn1)Cc1ccccn1)c1cnccn1	-90*	2	i	-3
SMILES	Six1-Eya2 blk	CCT modulator	pAkt inh	CtBP-E1A blk
O=C(c1ccccc1)c1c[nH]c(C(=O)NCc2cccnc2)c1	-13	-3	-100%*	-6
O=C(O)c1cc2cc(Cl)cc(Cl)c2oc1=O	?	-1	i	-74*
O=C(C[n+]1ccc(/C=C/c2ccccc2)cc1)c1ccc2c(c1)OCCO2	8	-66*	i	1
CCOC(=O)c1cc2c(=Cc3ccc(N(C)C)cc3)c3ccccc3n2[n+]1C	-69*	-2	i	0
COc1ccc(CC(N)c2csc(Nc3cnccn3)n2)cc1 (stereo not given)	?	0	i	-75*
O=C(CN1C(=O)c2ccccc2C1=O)Nc1cccc(Cl)c1	-8	-1	i	-3
CN(C)S(=O)(=O)c1ccc(SCC(=O)Nc2cccc(S(=O)(=O)N3CCCC3)c2)nc1	2	3	i	nt
CCN(CC)c1ccc2nc3ccc(N)cc3[n+](-c3ccccc3)c2c1	-78*	0	i	-84*
CN1CCN(Cc2cc(=O)oc3ccc(Cl)cc23)CC1	1	-1	-104%*	4
CCC1NC(=O)c2cccnc2-n2c1nc1ccc(OC)cc1c2=O (stereo not given)	-6	1	i	-7
CCn1c2nc(SCCN3CCOCC3)nnc2c2cc(C)cc(C)c21	-29	-1	i	?
O=C(COc1nsnc1N1CCOCC1)N/N=C/c1ccccc1O	-90*	-1	i	-6
O=C(Oc1cc(=O)n2ccccc2n1)c1ccccc1	-5	-2	i	12
c1ccc(CNc2nc(NCCc3ccncc3)c3sccc3n2)cc1	0	-1	i	-4
Cc1ccc2c(c1)c1nnc(SCC(=O)N3CCCc4ccccc43)nc1n2CC(=O)O	-78*	-3	i	-88*
Cc1onc(-c2ccccc2Cl)c1C(=O)Oc1cc(N)n(S(=O)(=O)c2ccc(F)cc2)n1	-81*	3	i	?
O=C(CSCC(=O)NN=Cc1ccccc1O)NN=Cc1ccccc1O	-83*	-1	i	-4
Nc1ncnn1Cc1ccccc1	2	-1	i	5
O=C1C(Cl)=C(Nc2ccccc2)C(=O)c2ccccc21	-3	-2	i	-9
S=C(NN=Cc1ccccn1)N(Cc1ccccn1)Cc1ccccn1	-91*	-43*	i	-94*
COc1cc2[nH]c(=O)n(CCC(=O)NCCCN3CCN(c4ccccc4F)CC3)c(=O)c2cc1OC	-9	1	i	-6
Cc1ccc(NC(=O)CSc2n[nH]c(-c3ccccn3)n2)cc1	-77*	2	i	-90*
CN(C(=O)COc1cc(=O)n(C)c2ccccc12)c1cccc(Cl)c1	-3	-1	i	-1
O=S1(=O)CCC(NS(=O)(=O)/C=C/c2ccccc2)C1 (stereo not given)	27	0	-114%*	57
CC(OC(=O)C1CCN(c2ccc(C(F)(F)F)cn2)CC1)C(=O)c1ccccc1 (stereo not given)	37	-1	i	-2
SMILES	Six1-Eya2 blk	CCT modulator	pAkt inh	CtBP-E1A blk
Oc1ccc(Oc2ccc3c(C(F)(F)F)cc(C(F)(F)F)nc3n2)cc1	-16	-2	-116%*	-8
COc1ccc(S(=O)(=O)c2c(O)c3ccc(C(=O)Nc4cccc(F)c4)cc3[nH]c2=O)cc1	-66*	-2	i	nt
C/C(=N\Nc1cc(-c2ccccc2)nc(-c2ccc(Br)cc2)n1)c1cccc(N)c1	-19	-65*	i	-18
Nc1cccc2c1C(=O)N(C(=O)/C=C/c1ccc(F)cc1)C2=O	-10	2	i	-65*
CCC(Sc1nc2cc(OC)c(OC)cc2c(=O)n1CCc1ccc(OC)c(OC)c1)C(=O)NCCOC (stereo not given)	-15	1	i	14
Cc1cc(/C=N/NC(=O)C(=O)NCc2ccccn2)c(C)n1-c1cccc(Br)c1	-14	0	i	-12
